PLK1 PBD block: PLK1 (human) polo-box domain binding inhibition; 360,000 compounds, 2.8% hits; AID 720504; P53350; Potency, µM, for the others: max response, negative = inhibition, hits mostly inhibitors; Plk1 PBD binding of FITC phosphopeptide, fluorescence polarization; also: potency is read from the fitted curve at half-maximal effect; series mostly up to about 57 µM; % is scaled to controls: 0 for no effect and ±100 for the full control effect; nearly all actives have a fitted effect of over 65% in size
HP1b chromo inh: inhibitors of HP1-beta chromodomain binding to methylated histone tails; P83916; AlphaScreen HP1-beta / biotin-H3K9me3 peptide binding; Potency, µM (highest dose often 114 µM), for the others: at the highest dose activity change, negative = inhibition, usual class: inhibitors; 390,000 compounds, 0.56% hits; also: potency is read from the fitted curve at half-maximal effect; nearly all actives have a fitted effect of over 70% in size
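HP1-beta protein (50 nM final) preincubated 30 min at room temperature with biotinylated H3(1-18)K9me3 peptide (50 nM) in PBS pH 7.4, 0.01% Tween-20, then compound added for 30 min. AlphaScreen streptavidin donor/nickel chelate acceptor beads (10 ug/mL final), 30 min dark, luminescence read.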
JMJD2A Tudor inh: blocks the human JMJD2A Tudor domain. AlphaScreen JMJD2A-Tudor / H3K4me3 peptide binding. O75164. 390,000 compounds, 4.4% hits. Potency, µM (highest dose often 114 µM), inactives show at the top dose activity change, negative = inhibition, most hits filed as inhibitors; also: potency is read from the fitted curve at half-maximal effect; % is scaled to controls: 0 for no effect and ±100 for the full control effect; nearly all actives have a fitted effect of over 50% in size
BAZ2B block: BAZ2B (human) inhibition. Q9UIF8. AlphaScreen BAZ2B-H3K14Ac peptide displacement. Potency, µM (highest dose often 114 µM), for the others: top-dose activity change, negative = inhibition, actives largely listed as inhibitors. 360,000 compounds, 4.4% hits; also: potency is read from the fitted curve at half-maximal effect; % is scaled to controls: 0 for no effect and ±100 for the full control effect; nearly all actives have a fitted effect of over 60% in size
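BAZ2B 50 nM plus b-H3(5-23)K14Ac 50 nM, PBS pH 7.4/0.01% Tween-20, 30 min RT; compound added (max 110 uM), 30 min RT; streptavidin donor/Ni-chelate acceptor beads 10 ug/mL final, 20 min dark; AlphaScreen read.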
PI5P4Ka inh: PI5P4K alpha (human) kinase inhibition; P48426; PI5P4Kalpha enzyme, ADP-Glo luminescence, 60 min; active compounds read low; max response, %; 330,000 compounds, 1.2% hits; AID 652105; active = max response of -50% or lower; inconclusive = between -30% and -50%; inactive = -30% or higher; also: value at the top dose of about 77 µM; % is scaled to controls: 0 for no effect and ±100 for the full control effect
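Single end-point luminescence (ADP-Glo) quantified ADP from PI5P4Kalpha turnover; ATP 5 microM final, 1 h at RT, 0.1% CHAPS and 0.28 mM EGTA in HEPES pH 7.4.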
KAT2A inh: inhibitors of human GCN5L2 histone acetyltransferase | Q92830 | GCN5L2 HAT assay, ThioGlo1 CoA-SH fluorescence | Potency, µM (titrated, usually from 58.9 µM), inactives show at the top dose activity change, negative = inhibition, most hits filed as inhibitors | 390,000 compounds, 0.21% hits | AID 504327; also: potency is read from the fitted curve at half-maximal effect; % is scaled to controls: 0 for no effect and ±100 for the full control effect
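ThioGlo1-coupled HAT assay: 20nM GCN5L2, 70uM acetyl-CoA, 75uM H3(1-25) peptide, pH 7.5. Fluorescence read at 340/540nm at start and after 20 min at room temperature.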
An asterisk follows results filed as active; [ ] = dose if it differs, or a comment. Sampled rows, rich in hits. Any-hit rate of the full collection: about 7%. Unless noted, calls follow the shape of the dose curve; as a rule, active = well fitted curve in the direction sought with a large enough effect; inconclusive = small, poorly fitted or top-dose-only effect, or another doubt; inactive = no such curve, though single readings can be large; an effect the other way counts as inactive or inconclusive.

Results for CCCCc1cc(=O)oc2cc(C)c(CN3CCCC3)c(O)c12 ?
PLK1 PBD block: -26%; HP1b chromo inh: -11%; JMJD2A Tudor inh: 50µM*; BAZ2B block: 45µM*; KAT2A inh: inconclusive

How did O=C(Nc1cccc(-n2cnnn2)c1)c1ccc(Cl)cc1Cl do in these assays?
PLK1 PBD block: 30µM*; HP1b chromo inh: -12%; JMJD2A Tudor inh: inconclusive; BAZ2B block: 1%; PI5P4Ka inh: -9; KAT2A inh: -2%

What do the screens show for `CCN(CC)c1nc(N(CC)CC)[nH]c(=O)n1`?
PLK1 PBD block: -6%; HP1b chromo inh: 32%; JMJD2A Tudor inh: 0%; PI5P4Ka inh: -1

How did O=S(=O)(Nc1ccc(C(F)(F)F)cc1)c1cnc[nH]1 do in these assays?
PLK1 PBD block: 30µM*; HP1b chromo inh: -13%; JMJD2A Tudor inh: -16%[11.4 µM]; BAZ2B block: 13%; PI5P4Ka inh: inconclusive; KAT2A inh: -3%

What do the screens show for `C#CCOCCOCCOCCNc1nc(N2CCN(C(=O)CCCCCCCCCCNC(=O)[C@H](CO)n3cc(CCCCCN)nn3)CC2)nc(N2CCN(C(=O)CCCCCCCCCCNC(=O)[C@H](CCCN=C(N)N)n3cc(C[C@@H](C)CC)nn3)CC2)n1`?
BAZ2B block: 50µM*; KAT2A inh: -12%

What do the screens show for `COc1ccc(NC(=O)c2cc([N+](=O)[O-])ccc2NC(=O)CNCc2ccccn2)c(OC)c1`?
PLK1 PBD block: inconclusive; HP1b chromo inh: -1%; JMJD2A Tudor inh: 79µM*; BAZ2B block: inconclusive; PI5P4Ka inh: -12; KAT2A inh: -10%

How did Cc1cccc(N2C(=O)c3cccc4c(N)ccc(c34)C2=O)c1 do in these assays?
PLK1 PBD block: 3.8µM*; HP1b chromo inh: 110%; JMJD2A Tudor inh: 56%; BAZ2B block: 27%; PI5P4Ka inh: 0; KAT2A inh: -14%

How did COc1ccc(CCN(C)CCC(=O)Nc2cc(C)ccc2C)cc1OC do in these assays?
PLK1 PBD block: -12%; HP1b chromo inh: 24%; JMJD2A Tudor inh: -21%; BAZ2B block: 46%; PI5P4Ka inh: -1; KAT2A inh: 1.6µM*

Results for CCN(CC(=O)Nc1cc(Cl)ccc1C)C(=O)c1ccc(N2CCCC2=O)cc1 ?
PLK1 PBD block: 0%; HP1b chromo inh: 30%; JMJD2A Tudor inh: -2%; BAZ2B block: 0%; PI5P4Ka inh: -2; KAT2A inh: 2%

What do the screens show for `Cc1nc(S/C(=C/c2ccc(-c3ccc(Cl)cc3)o2)C(=O)O)n[nH]1`?
PLK1 PBD block: -28%; HP1b chromo inh: 2%; JMJD2A Tudor inh: -22%; BAZ2B block: 9%; PI5P4Ka inh: 4; KAT2A inh: 2%

How did CCCCN1CCNC[C@@H]1c1ccccc1 do in these assays?
PLK1 PBD block: -3%; HP1b chromo inh: 22%; JMJD2A Tudor inh: -16%; BAZ2B block: -20%; PI5P4Ka inh: 0; KAT2A inh: 1%

What do the screens show for `C=Cc1cc2c(cc1O)CCC1C2CCC2(C)C(O)CCC12` (configuration not stated)?
PLK1 PBD block: 1%; HP1b chromo inh: 4%; JMJD2A Tudor inh: -26%; PI5P4Ka inh: -12

What do the screens show for `c1csc(CCCN2CCCCC2)c1`?
PLK1 PBD block: -7%; HP1b chromo inh: -4%; JMJD2A Tudor inh: -19%; PI5P4Ka inh: 11

What do the screens show for `CC(C)Cn1nc(NC(=O)C2CCCO2)c2cc3ccccc3nc21` (configuration not stated)?
PLK1 PBD block: 30µM*; HP1b chromo inh: 61%; JMJD2A Tudor inh: -16%[11.4 µM]; BAZ2B block: 81%; PI5P4Ka inh: 4; KAT2A inh: -12%

What do the screens show for `Cc1cc(C)cc(N2C(=O)CSC23C(=O)N(Cc2c(F)cccc2Cl)c2ccccc23)c1` (configuration not stated)?
HP1b chromo inh: 24%; JMJD2A Tudor inh: -29%; BAZ2B block: -2%[57.1 µM]; KAT2A inh: -6%

Screening results deposited in PubChem BioAssay by National Center for Advancing Translational Sciences (NCATS).
